Screening data from PubChem.
USP28 block: inhibitors of human USP28 deubiquitinase; Ubiquitin carboxyl-terminal hydrolase 28 (Homo sapiens), Q96RU2; purified USP28, Ub-rhodamine cleavage fluorescence, 30 min; inhibition, % at 25 µM; actives 3% (n = 47,000)
USP30 inh: inhibitors of human USP30 deubiquitinase; Ubiquitin carboxyl-terminal hydrolase 30 (Homo sapiens), Q70CQ3; purified USP30, Ub-rhodamine cleavage fluorescence; inhibition, % at 25 µM; actives 5.3% (n = 47,000)
Large screens that a line does not name were inactive. A selection: hits, their analogues and other compounds. The true share with any hit is near 7%. Rule as the data show it: active = inhibition above about 30%; inactive = the rest.

O=c1ncn(Cc2ccc3c(c2)OCO3)cc1-c1ncc(C(F)(F)F)cc1Cl	USP30 inh 45.9
Cc1oc2ccc(NS(=O)(=O)c3ccc(F)cc3)cc2c1C(=O)OCc1ccccc1	USP28 block 60.3
Cc1ccc(NC(=O)C2CCN(c3cncnc3N3CCCC3)CC2)cc1	USP28 block 90
CC(Sc1nnc2ccccn12)c1nc(N)nc(Nc2ccccc2)n1 (stereo not given)	none
CCn1ccc2c(cc(C(=O)Nc3cc(F)ccc3F)n2C)c1=O	USP28 block 70.0
O=S(=O)(c1ccccc1)N1CCN(c2ncnc3c2nnn3Cc2ccccc2)CC1	none
CCCn1c(C2CC(=O)N(c3cccc(C)c3)C2)nc2ccccc21 (stereo not given)	none
CCc1cccc2c(CN3CCc4c(nc(C)[nH]c4=O)C3)c[nH]c12	none
COc1ccc2nc(NC(=O)c3ccccc3-c3ccc(C(F)(F)F)cc3)sc2c1	none
Cc1c(OCc2ccccc2)noc1C1CCN(C(=O)NC2CCOCC2)CC1	USP28 block 36
O=C(CC1C(=O)N(Cc2ccccc2)c2nc3ccccc3n21)NCCc1ccccc1 (stereo not given)	USP30 inh 59.6
O=C1Nc2ccccc2C(=O)C1C(c1ccc(Cl)cc1)C1C(=O)Nc2ccccc2C1=O (stereo not given)	USP28 block 40, USP30 inh 41
Cn1nc(C(=O)Nc2cccc(F)c2)c(=O)c2ccccc21	USP30 inh 36.7
O=C(Cn1c(=O)n(CC(=O)NC2CCCC2)c(=O)c2ccccc21)Nc1cc(Cl)ccc1Cl	USP28 block 34, USP30 inh 65
COc1ccccc1NC(=O)CSc1ncnc2c1oc1ccccc12	none
Cc1c(C(=O)NCc2ccc(Cl)cc2)sc2ncnc(N3CCCC3)c12	USP28 block 31, USP30 inh 43
CC(=O)N1CCC2(CCCN(C(=O)Cn3nnc(-c4ccccc4)n3)C2)CC1	none
Cn1nc(-c2nc(Cc3ccccc3)no2)c2c1CCN(C(=O)C1CCCO1)C2 (stereo not given)	none
Cc1nc(-c2cccs2)cc(-c2cccc(Cl)c2)c1C#N	USP30 inh 37.1
CCc1ccc(NC(=O)COC(=O)c2sc3cc(F)ccc3c2Cl)cc1	none
CS(=O)(=O)N1CCC2(CC1)CN(Cc1ccccn1)C(=O)CO2	none
O=C(Nc1ccc2c(c1)OCCO2)c1c(-c2ccccc2)nnc2ccccc12	none
Cc1ccc(CNC(=O)CCc2c(C)nc3c(c(C)nn3-c3ccc(C)cc3)c2C)cc1	none
O=C(C1CCCC1)N1CCCC1c1cccc(Cc2cccc(F)c2)n1 (stereo not given)	none
OCc1cnc(SCc2ccccc2Cl)n1Cc1ccc(F)cc1	none
Cc1ccc(S(=O)(=O)NC(CCC(N)=O)C(=O)Nc2ccc(C(C)(C)C)cc2)cc1 (stereo not given)	none
CC1(C)Oc2ccccc2[C@H]2OCC3(CCN(C(=O)CC4CCOCC4)CC3)C[C@@H]21	none
O=C(NCc1noc(-c2ccco2)n1)C1CCCCC1	none
CCOc1ccc(C(C(=O)NC2CCCCC2)N(C(=O)c2ccco2)c2ccccc2OC)cc1 (stereo not given)	none
Cc1cnnn1-c1ccc(C(=O)Nc2ccccc2C(F)(F)F)cc1	none
O=C(c1cccc(C(F)(F)F)c1)N1CCC(O)(CS(=O)(=O)c2ccc(Cl)c(Cl)c2)CC1	none
O=C(CC1SC(=O)NC1=O)Nc1cccc(C(F)(F)F)c1 (stereo not given)	none
Cc1ccc(Cn2cc(S(=O)(=O)N3CCCCC3)ccc2=O)cc1	none
COc1ccccc1OCC(=O)N1CCC(c2nc3ccccc3cc2C(N)=O)CC1	USP30 inh 34.2
O=C(c1ccc2c(=O)n3c(nc2c1)CCCC3)N1CCC2(CC1)OCCO2	USP30 inh 30.9
COc1ccccc1N1CCN(C(=O)c2[nH]c3ccccc3c2NC(=O)c2cccc(C)c2)CC1	none
COc1ccc(NC(=O)C2c3ccccc3C(=O)N(C3CCCC3)C2c2cccs2)c(OC)c1 (stereo not given)	USP30 inh 40
Cc1c(S(=O)(=O)Nc2cccc(F)c2)cc(C(=O)N2CCCCC2)n1C	none
CN(CC1(C)CCOCC1)S(=O)(=O)Cc1ccc(F)cc1Cl	none
CCc1nnc(NC(=O)c2nnn(-c3ccccc3Cl)c2C)s1	USP28 block 60, USP30 inh 37
COc1ccc(OCC(=O)N2CCC(c3nc4ccccc4cc3C(N)=O)CC2)cc1	none
CC(=O)c1cccc(NC(=O)C(Sc2nncn2-c2ccccc2)c2ccccc2)c1 (stereo not given)	none
Cc1ccn2c(=O)c(C(=O)NCc3ccc4c(c3)OCO4)cnc2c1	none
CC(=O)c1ccc(Nc2nc(-c3cc4cc(Cl)ccc4oc3=O)cs2)cc1	none
CC(C)N1CC[C@@H]2[C@H]1C(=O)NC[C@H](CCC(=O)N1CCN(c3ccccc3)CC1)N2C	none
COc1ccc(CC(=O)N2CCC([C@@H]3C[C@H](C(F)F)n4ncnc4N3)CC2)cc1	none
O=C(CCc1nnc2ccc(N3CCOCC3)nn12)N1CCN(Cc2ccccc2)CC1	none
COc1ccc(S(=O)(=O)NCC(c2ccc3c(c2)CCN3C)N2CCCC2)cc1OC (stereo not given)	none
COc1ccccc1NC(=O)N1CCCC1c1c(C)noc1C (stereo not given)	none
Cc1ccc(C)c(NC(=O)Cn2c3ncccc3c(=O)n2-c2ccccc2)c1	USP30 inh 45
CC(C)CN1C[C@H]2C[C@H](C(=O)Nc3ccc4c(c3)OCO4)[C@@H](C1)O2	none
O=C(CC1C(=O)N(Cc2ccccc2)c2nc3ccccc3n21)Nc1ccccc1 (stereo not given)	none
O=c1c(O)c(-c2ccc(O)c(O)c2)oc2cc(O)cc(O)c12	USP28 block 98.4, USP30 inh 81.0
COc1cccc(CN2CCN(c3ccc(F)cc3)C2=O)c1	USP28 block 40
CC(C)(C)c1ccc(CN2CCN(c3ccc4c(c3)CCC4)C2=O)cc1	none
Cn1c(=O)c(C(=O)Nc2cccc(F)c2)c(O)c2ccccc21	none
CC1=C(C(=O)NCc2ccccc2)C(c2ccc(C)cc2)n2ncnc2N1 (stereo not given)	USP30 inh 34.0
CC(=O)N1c2ccc(S(=O)(=O)N3CCC(C(=O)NCc4cccs4)CC3)cc2CC1C (stereo not given)	none
COc1ccc(CCNC(=O)COc2ncnc3oc(C)c(C)c23)cc1OC	USP28 block 57
COCCn1c(SCC(=O)Nc2cccc3ccccc23)nc2ccccc21	none
CCOC(=O)c1ccc(NC(=O)COc2cccc3c2CCN(CC)C3=O)cc1	USP28 block 69
COc1cccc(/C=C/c2nc(C#N)c(N3CCN(C(=O)c4ccc(F)cc4)CC3)o2)c1	none
Cc1nn(-c2ccccc2)c2c1N=C1C(Cl)=CC(Cl)=CN1C21C(=O)Nc2ccccc21 (stereo not given)	USP28 block 50
Fc1ccc(Oc2nc(CN3CCOCC3)nc3sc4c(c23)CCCC4)c(Cl)c1	USP28 block 58
O=C(/C=C/c1cccc([N+](=O)[O-])c1)N1CCc2ccccc21	none
Cc1ccc(-c2cc3c(=O)n(Cc4noc(CN5CCCCC5)n4)ccn3n2)cc1	none
CCc1nnc(-c2cn(CC(=O)N3CCCCCC3)c3ccccc23)o1	none
Cc1cc(=O)oc2c1c(C)nn2-c1ccc([N+](=O)[O-])cc1	none
CCN1CCN(c2ncnc3onc(-c4cccc(OC)c4)c23)CC1	none
COC(=O)COc1ccc(/C=N/NC(=O)c2ccc(CN3CCc4ccccc4C3)cc2)cc1	USP30 inh 53.6
Cc1nc(-c2noc3ccc(C(=O)NCc4ccncc4)cc23)cs1	none
O=C(NC1CCCCC1)C1CCN(C(=O)c2cc(-c3cccnc3)n[nH]2)CC1	none
CN1CCCc2cc(C(CNC(=O)COc3ccc(Cl)cc3)N3CCCC3)ccc21 (stereo not given)	none
